Records with an inconclusive call do not appear. Where a call stands in place of a potency, no number is given. Activity calls are given as the source filed them. The call rests on the fitted dose curve; in most records, active means well fitted inhibition curve with a large enough effect; inconclusive means small, poorly fitted or top-dose-only effect; inactive means flat fitted curve, though single readings scatter.

For 36 compounds, outcome and Potency results are on record in PubChem BioAssay (NCATS).
Potency means the concentration at half of the fitted maximal effect.

For one experiment, the system named is CP211. As to the kind of experiment: qHTS profiling for inhibitors of Plasmodium falciparum proliferation (AID 504749). Further: nearly all actives have a fitted effect of over 60% in size. The settings on record: P. falciparum in erythrocytes, SYBR Green DNA, 72 h; series mostly up to 28.7 µM. In a few lines:
(§1)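 Parasite proliferation within erythrocytes, 72 h exposure. Endpoint: SYBR Green I fluorescence after overnight lysis at room temperature. Controls: 0.29 uM artemisinin, DMSO.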
Background: qHTS replaces the single test concentration by a dilution series.
Turning to `CNc1c2c(nn1C)CCCC2`, the result was inactive.

In the case of `NC(=O)CC[C@@H](N)C(=O)O`, the compound was called inactive.

`Cc1c(C(=O)NCCO)[n+](=O)c2ccccc2n1[O-]`: the call was inactive.

Regarding `CCCCOC(=O)c1ccc(N)cc1`, the compound was called inactive.

In the case of `CCCCCCCC(=O)OCC(O)CO` (configuration not stated), the call was inactive.

For `CCOc1cc(NC(C)=O)ccc1C(=O)OC`, the compound was called inactive.

Consider `C[C@@H](N)C(=O)O`, for which the compound was classed as inactive.

With `CC(N)CCCC(C)(C)O` (configuration not stated), the outcome was inactive.

Take `O=C(O)Cc1ccc(CCNS(=O)(=O)c2ccc(Cl)cc2)cc1`: the call was inactive.

For `COC(=O)c1cccnc1`, the compound was called inactive.

Take `O=C(Cn1ccnc1[N+](=O)[O-])NCCO`: the result was inactive.

As to `Cc1ccc(S(=O)(=O)NC(=O)NC2CCCCC2)cc1`, the outcome was inactive.

On to `C[N+](C)(C)CC[N+]1(C)Cc2c(Cl)c(Cl)c(Cl)c(Cl)c2C1`, for which the result was inactive.

Take `O=C(O)CCC(=O)O`: the outcome was inactive.

Turning to `NC(=O)NS(=O)(=O)c1ccc(N)cc1`, the outcome was inactive.

With `O=C(/C=C/c1ccccc1)OCc1ccccc1`, the result was inactive.

On to `COc1cc(C(=O)NCCCCCC(=O)O)cc(OC)c1OC`, for which the compound was called inactive.

For `O[C@@H]1CO[C@H]2[C@@H]1OC[C@@H]2O`, the outcome was inactive.

In the case of `O=C(O)c1ccc(OCCCOc2ccc(C(=O)O)cc2)cc1`, the outcome was inactive.

On to `CC(=O)NS(=O)(=O)c1ccc(N)cc1`, for which the call was inactive.

As for `CC(=O)Nc1ccc(C(=O)O)cc1`, the compound was classed as inactive.

As to `CC1CCc2cc(F)cc3c(=O)c(C(=O)O)cn1c23` (configuration not stated), the compound was called inactive.

`CCc1cccc(CC)c1NC(=O)CN(CC(=O)O)CC(=O)O`: the result was inactive.

In the case of `O=c1[nH]c(=O)c2ccccc2o1`, the result was inactive.

In the case of `CN/C(=C\[N+](=O)[O-])NCCSCc1csc(CN(C)C)n1`, the call was inactive.

Consider `NS(=O)(=O)c1cc(-c2nn[nH]n2)c(NCc2cccs2)cc1Cl`, for which the compound was classed as inactive.

On to `Cn1c(=O)c2c(ncn2CCO)n(C)c1=O`, for which the outcome was inactive.

As for `Nc1ncnc2c1ncn2[C@@H]1O[C@H](COP(=O)(O)O)[C@@H](O)[C@H]1O`, the result was inactive.

Take `COc1ccc(C(=O)N2CCN(CC(=O)N3CCOCC3)CC2)cc1`: the compound was called inactive.

Turning to `C[C@@H]1O[C@@H](OC[C@H]2O[C@@H](Oc3c(-c4ccc(O)c(O)c4)oc4cc(O)cc(O)c4c3=O)[C@H](O)[C@@H](O)[C@@H]2O)[C@H](O)[C@H](O)[C@H]1O`, the outcome was inactive.

Regarding `CN1C(C)(C)CCCC1(C)C`, the outcome was inactive.

Consider `Cc1cccc(C(=O)O)c1O`, for which the compound was classed as inactive.

On to `Cc1cc(NC(=O)C2=C(O)c3ccccc3S(=O)(=O)N2C)no1`, for which the outcome was inactive.

`NCC1CCC(C(=O)Oc2ccc(CCC(=O)O)cc2)CC1` (configuration not stated): the compound was classed as inactive.

`O=C(O)Cn1c(C(=O)Nc2nc(-c3ccccc3Cl)cs2)cc2ccccc21`: the compound was called inactive.

With `CC(=O)Nc1ccc(OCCOCCOc2ccc(NC(C)=O)cc2)cc1`, the call was inactive.

In the next experiment the test system is CP215. The experiment is described as above. The settings on record: P. falciparum in erythrocytes, SYBR Green DNA, 72 h; series mostly up to 28.7 µM. In a few lines:
as §1
Consider `CNc1c2c(nn1C)CCCC2`, for which the Potency result is “inactive”.

For `NC(=O)CC[C@@H](N)C(=O)O`, the Potency entry was “inactive”.

On to `Cc1c(C(=O)NCCO)[n+](=O)c2ccccc2n1[O-]`, for which the Potency result is “inactive”.

With `CCCCOC(=O)c1ccc(N)cc1`, the Potency result is “inactive”.

Consider `CCCCCCCC(=O)OCC(O)CO` (configuration not stated), for which the Potency result is “inactive”.

Consider `CCOc1cc(NC(C)=O)ccc1C(=O)OC`, for which the Potency result is “inactive”.

For `C[C@@H](N)C(=O)O`, the Potency is 1.69 µM (active).

As to `CC(N)CCCC(C)(C)O` (configuration not stated), the Potency result was “inactive”.

With `O=C(O)Cc1ccc(CCNS(=O)(=O)c2ccc(Cl)cc2)cc1`, the Potency entry is “inactive”.

For the compound `COC(=O)c1cccnc1`, the Potency entry was “inactive”.

`O=C(Cn1ccnc1[N+](=O)[O-])NCCO`: the Potency result was “inactive”.

As to `Cc1ccc(S(=O)(=O)NC(=O)NC2CCCCC2)cc1`, the Potency result is “inactive”.

In the case of `C[N+](C)(C)CC[N+]1(C)Cc2c(Cl)c(Cl)c(Cl)c(Cl)c2C1`, the Potency entry was “inactive”.

For the compound `O=C(O)CCC(=O)O`, the Potency result was “inactive”.

`NC(=O)NS(=O)(=O)c1ccc(N)cc1`: the Potency entry is “inactive”.

As for `O=C(/C=C/c1ccccc1)OCc1ccccc1`, the Potency entry was “inactive”.

Consider `COc1cc(C(=O)NCCCCCC(=O)O)cc(OC)c1OC`, for which the Potency entry is “inactive”.

As to `O[C@@H]1CO[C@H]2[C@@H]1OC[C@@H]2O`, the Potency entry was “inactive”.

`O=C(O)c1ccc(OCCCOc2ccc(C(=O)O)cc2)cc1`: the Potency result is “inactive”.

For `CC(=O)NS(=O)(=O)c1ccc(N)cc1`, the Potency result is “inactive”.

With `CC(=O)Nc1ccc(C(=O)O)cc1`, the Potency result was “inactive”.

Consider `CC1CCc2cc(F)cc3c(=O)c(C(=O)O)cn1c23` (configuration not stated), for which the Potency result was “inactive”.

With `CCc1cccc(CC)c1NC(=O)CN(CC(=O)O)CC(=O)O`, the Potency result was “inactive”.

`O=c1[nH]c(=O)c2ccccc2o1`: the Potency entry is “inactive”.

In the case of `CN/C(=C\[N+](=O)[O-])NCCSCc1csc(CN(C)C)n1`, the Potency result was “inactive”.

Consider `NS(=O)(=O)c1cc(-c2nn[nH]n2)c(NCc2cccs2)cc1Cl`, for which the Potency result is “inactive”.

With `Cn1c(=O)c2c(ncn2CCO)n(C)c1=O`, the Potency result was “inactive”.

Consider `Nc1ncnc2c1ncn2[C@@H]1O[C@H](COP(=O)(O)O)[C@@H](O)[C@H]1O`, for which the Potency entry was “inactive”.

Turning to `COc1ccc(C(=O)N2CCN(CC(=O)N3CCOCC3)CC2)cc1`, the Potency entry is “inactive”.

On to `C[C@@H]1O[C@@H](OC[C@H]2O[C@@H](Oc3c(-c4ccc(O)c(O)c4)oc4cc(O)cc(O)c4c3=O)[C@H](O)[C@@H](O)[C@@H]2O)[C@H](O)[C@H](O)[C@H]1O`, for which the Potency entry is “inactive”.

`CN1C(C)(C)CCCC1(C)C`: the Potency result is “inactive”.

For `Cc1cccc(C(=O)O)c1O`, the Potency result is “inactive”.

`Cc1cc(NC(=O)C2=C(O)c3ccccc3S(=O)(=O)N2C)no1`: the Potency result was “inactive”.

Consider `NCC1CCC(C(=O)Oc2ccc(CCC(=O)O)cc2)CC1` (configuration not stated), for which the Potency result is “inactive”.

As for `O=C(O)Cn1c(C(=O)Nc2nc(-c3ccccc3Cl)cs2)cc2ccccc21`, the Potency result was “inactive”.

Regarding `CC(=O)Nc1ccc(OCCOCCOc2ccc(NC(C)=O)cc2)cc1`, the Potency entry was “inactive”.
